Screens deposited in PubChem by National Center for Advancing Translational Sciences (NCATS).
Most compounds without a hit are left out; they make up all but 7.3% or so of the library.
HCV inhibitor: HCV inhibition; Huh7.5.1 HCVcc-Cre infection, luciferase reporter, 44 h; Potency, µM (titrated, usually from 41.8 µM), for the others: at the top dose activity change, negative = inhibition, most hits filed as inhibitors; 340,000 compounds, 3.4% hits; active = well fitted inhibition curve with a large enough effect; inconclusive = small, poorly fitted or top-dose-only effect, or another doubt; inactive = no such curve, though single readings can be large or run the other way; also: potency is read from the fitted curve at half-maximal effect
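Cells (1,000/well) were plated 4 h before compound, then infected with HCVcc-Cre virus (~0.5 moi). After 44 h further culture, infection was read as luciferase luminescence following a 15 min substrate incubation at room temperature.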
VACV Venus inh: inhibitors of vaccinia virus (Venus reporter) | Potency, µM (top dose mostly 36.5 µM), inactives show at the highest dose activity change, negative = inhibition, hits mostly inhibitors | AID 720580 | 330,000 compounds, 0.46% hits | Vaccinia virus Venus reporter expression, fluorescence; calls by dose curve; tested in A549 cells; also: potency is read from the fitted curve at half-maximal effect; nearly all actives have a fitted effect of over 30% in size
Vaccinia mCherry: vaccinia inhibition (mCherry reporter); Vaccinia virus mCherry reporter infection, fluorescence; Potency, µM (doses to about 36.5 µM), inactives show at the highest dose activity change, negative = inhibition, hits mostly inhibitors; 310,000 compounds, 0.63% hits; calls by dose curve; tested in A549 cells; also: potency is read from the fitted curve at half-maximal effect; nearly all actives have a fitted effect of over 35% in size
HCMV inh: inhibitors of human cytomegalovirus. AID 1259415. 410,000 compounds, 4.5% hits. activity change, negative = inhibition, % at 57.5 µM. HFF cells, HCMV-luciferase reporter, 72 h; hits give low values; in the data active = activity change below about -60%; inconclusive = no clear call, values can overlap the other calls; inactive = above about -39%
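Luciferase read-out from HCMV-luciferase-infected HFFs (MOI 1 PFU/cell) 72 h post infection at 37C; compounds added after 16 h cell attachment; activity normalized between buffer-only basal and Salinomycin (10uM) inhibitor controls.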
FMDV inh: antivirals against foot and mouth disease virus | FMDV antiviral cell-based qHTS | Potency, µM (top dose mostly 57.9 µM), without a hit: top-dose activity change, negative = inhibition, hits mostly inhibitors | 410,000 compounds, 1.2% hits | AID 1159524; calls by dose curve; tested in HEK293T cells; also: read-out not given here; potency is read from the fitted curve at half-maximal effect; nearly all actives have a fitted effect of over 45% in size
An asterisk follows results filed as active; i = inactive; ? = inconclusive; nt = no result given; [ ] = dose if it differs, or a comment. % is scaled to controls: 0 for no effect and ±100 for the full control effect.

SMILES	HCV inhibitor	VACV Venus inh	Vaccinia mCherry	HCMV inh	FMDV inh
COc1cccc(CNC(=O)c2c(OC)cc(=O)n3c2CCN(C(=O)c2ccc(C)s2)CC3)c1	nt	-5%	i	nt	-7%
Cc1cccc(-c2cnc(C)nc2C2CCCN(C(=O)c3cccc(Cn4cccn4)c3)C2)c1 (centres undefined)	nt	1%	-8%	nt	-19%
O=C(Nc1ccc2nn(-c3ccccc3)nc2c1)c1ccc2c(c1)OCCO2	7.1µM*	-29%	nt	?	25µM*
Cc1sc(NC(=O)C2CC(=O)N(Cc3ccco3)C2)nc1-c1ccccc1 (centres undefined)	nt	-30%	-30%	6	-21%
COC(=O)N1CCC2(CCN(Cc3cc(C(F)(F)F)cc(C(F)(F)F)c3)CC2)CC1	nt	nt	nt	nt	-19%
COC(=O)Cc1nnn2c1[C@H](C)[C@H](c1cccc(OC)c1OC)OCC2	nt	nt	nt	27	nt
CCOc1ccc(C(=O)Nc2ccc3c(c2)OCCO3)cc1OC	?	nt	nt	74	0%
CCOc1ccc(NC(=O)CN(C)C(=O)c2cccnc2Sc2ccc(C)c(C)c2)cc1OCC	-17%	-17%	-13%	-3	-21%
COc1ccc(C(=O)CC(=O)c2ccc(OC)cc2)cc1	1%	-27%	-3%	5	27%
CC[C@@]1(c2ccccc2OC)C(=O)N(C(=O)OC)N1C(=O)OC	36%	-12%	i	nt	?
N#C/C(=C/c1ccccc1[N+](=O)[O-])c1nnc2n1CCCCC2	-13%	-15%	-4%	-60*	-7%
Cc1cc(/C=C2\SC(=S)N(Cc3ccco3)C2=O)c(C)n1-c1ccccc1	?	-7%	i	-67*	0%
CN(C)c1ccc(NC(=O)Nc2csc3ccccc23)cc1	-29%	-6%	-20%	-36	13%
OC(CCN1CCCCC1)(c1ccccc1)c1ccccc1	-2%[8.37 µM]	-9%	-1%	-81*	-17%
COc1cc(-c2nc3cc(C)ccn3c2NC2CCCCC2)ccc1-c1ccc(C(C)=O)cc1	?	?	-17%	-94*	?
Cc1cc(NC(=O)c2cc(-c3cccnc3)nc3c(C)c(C)ccc23)no1	?	-7%	nt	-64*	?
C#Cc1cccc(Nc2nc(NCCOC)nc3ccsc23)c1	nt	-25%	-24%	14	?
Cn1cnc([N+](=O)[O-])c1Oc1cccc(O)c1	-3%	?	?	-16	40µM*
CCCOc1ccc(CNC(=O)c2cc3oc4ccccc4c3n2C)cc1	nt	9%	-16%	-86*	6%
COc1ccc(/C=C/C(=O)C2C(=O)C=C(C)OC2=O)cc1O (centres undefined)	-2%	13%	-14%	-77*	-9%
NC(N)=N/N=C(\N=Nc1ccccc1)c1ccc(Cl)cc1	?	?	?	207	9%
COc1ccc(NC(=O)CSC2=Nc3ccccc3C3=NC(CC(=O)NCc4ccc5c(c4)OCO5)C(=O)N23)cc1 (centres undefined)	nt	-6%	-3%	53	-14%
COc1ccc(NC(=O)Nc2ccc(OCc3ccccc3)cc2)cn1	?	nt	nt	-27	-26%
CCCCC[C@@H](C)N1C[C@H](COCc2ccccc2)Oc2cc(N3CC[C@H](N(C)C)C3)ccc2S1(=O)=O	nt	?	?	-101*	1%
O=C(CSc1c2c(nc3ccc(Cl)cc13)CCCC2)N1CCN(C(=O)c2ccco2)CC1	?	nt	nt	52	25µM*
SMILES	HCV inhibitor	VACV Venus inh	Vaccinia mCherry	HCMV inh	FMDV inh
COc1ccc(C)cc1NC(=O)c1ccc2nc(Cc3ccccc3)oc2c1	nt	14%	-4%	-23	0%
Cc1ccsc1C(=O)C1CCCN(Cc2cnc(N)nc2)C1 (centres undefined)	-9%	-13%	?	15	-20%
COc1c(/C=N/Nc2nc(N3CCCCC3)nc(N3CCCCC3)n2)cccc1[N+](=O)[O-]	?	-11%	-2%	-92*	-3%
CCCn1c(=N)n(CC(=O)c2ccc(OCC(=O)OC)cc2)c2ccccc21	?	nt	nt	-96*	-20%
O=C(Nc1ccc(Cl)c(Cl)c1)Nc1ccc(N2CCCC2)c(S(=O)(=O)Nc2ccccc2Cl)c1	?	11µM*	13µM*	-99*	-3%
Cc1cc(Br)cc2c1N(Cc1ccccc1OC(C)C)C(=O)C2=O	nt	-17%	i	-88*	0%
